Results with a measured potency or affinity are listed apart. Active and inactive are the calls of the source.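 Rule for the calls: active = viability loss whose fitted half-maximal concentration is at most twice the top valid tested dose; inconclusive = flat curve with 30 to 70% loss, or poor fit; inactive = the rest.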
Experiment: HepG2 cell cytotoxicity, dose response, cytotoxicity control, ATP luminescence, cherry-pick, set 6 (AID 1053125);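 note: negative values mean loss of viability signal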
Settings: HepG2 viability, ATP luminescence (CellTiter-Glo), 72 h; series mostly up to 26 µM; activity change, negative = cytotoxicity: at the top concentration

| SMILES | activity change, negative = cytotoxicity |
| --- | --- |
| O=C1c2ccccc2S(=O)(=O)c2cc(N3CCC(C(=O)N4CCCCC4)CC3)ccc21 | -6.38% (inactive) |
| NC(=O)c1c(NC(=O)Cc2ccccc2)sc2c1CCN(Cc1ccccc1)C2 | -10.1% (inactive) |
| CC(C)N1CCc2c(sc(NC(=O)Cc3ccccc3)c2C#N)C1 | 8.38% (inactive) |
| CSc1ccc(Cl)c(C(=O)N2CCOc3ccccc32)c1 | -2.96% (inactive) |
| CC(=O)Oc1ccc(C(=O)Nc2cc(C)on2)cc1 | -19.6% (inactive) |
| COc1ccccc1NS(=O)(=O)c1cc(NC(=O)CCNC(C)=O)ccc1C | -4.09% (inactive) |
| CCCN1CCN(C(=O)c2ccc(CS(=O)c3ccc(Br)cc3)o2)CC1 (stereo not drawn) | 4.12% (inactive) |
| CC1CCCCC1NC(=O)CN1C(=O)c2cccc(N)c2C1=O (stereo not drawn) | -3.23% (inactive) |
| CCc1nnc(NC(=O)c2ccc(-c3ccccc3F)o2)s1 | -17% (inactive) |
| CCCOc1c(Br)cc(C2C3=C(CCCC3=O)N(C)C3=C2C(=O)CCC3)cc1OC | -0.917% (inactive) |
| COc1ccc(NC(=O)C2CCC(CNS(=O)(=O)c3cccs3)CC2)cc1 (stereo not drawn) | 4.3% (inactive) |
| CCOCCCNC(=S)N1CCCN(c2nc3cc(C)c(C)cc3cc2C#N)CC1 | 25.8% (inactive) |
| N=c1oc2cc(O)ccc2cc1C(=O)Nc1nc2ccccc2s1 | -0.66% (inactive) |
| C[C@H](NC(=O)c1nc[nH]c1C(=O)N[C@@H](Cc1ccccc1)C(=O)OC(C)(C)C)C(=O)OCc1ccccc1 | 1.48% (inactive) |
| COc1ccc(S(=O)(=O)Cc2ccc(C(=O)N3CCN(Cc4ccccc4)CC3)o2)cc1 | 13.9% (inactive) |
| Cc1cc(C)nc(SCC(=O)Nc2ccc(S(=O)(=O)Nc3onc(C)c3C)cc2)n1 | -1.5% (inactive) |
| Cc1cc(CNC(=O)c2ccc3c(c2)OCO3)c2ccccc2n1 | -4.91% (inactive) |
| O=C(CCCN1C(=O)CSc2ncccc21)N1CCN(Cc2ccccc2)CC1 | -10.3% (inactive) |

Reference: PubChem BioAssay AID1053125 (Broad Institute, 2014)
